Screens: PubChem, National Center for Advancing Translational Sciences (NCATS)
Sampled rows, rich in hits. Any-hit rate of the full collection: about 7.5%.
NPC1 prom act: activates the NPC1 promoter. actives 2.4% (n = 320,000). Huh7 NPC1 promoter luciferase reporter, 24 h. Potency, µM (titrated, usually from 9.22 µM), hits mostly activators; further: nearly all actives have a fitted effect of over 60% in size
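Compounds in DMSO were transferred onto Huh7 NPC1-luciferase reporter cells pre-incubated 2 h; after 24 h at 37 °C, Amplite reagent was dispensed and luminescence recorded 10 min later.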
Rab9 prom act: Rab9 promoter activation; Huh7 Rab9 promoter-luciferase reporter, luminescence, 24 h; Potency, µM (highest dose often 9.22 µM), usual class: activators; actives 2.8% (n = 320,000); further: nearly all actives have a fitted effect of over 60% in size
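Huh7 cells stably carrying a Rab9 promoter-luciferase reporter, 1500 cells per well in OP-MEM I with 10% FBS, treated with compound 24 hours at 37C. Luciferase activity read by luminescence after 10 minutes with Amplite reagent.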
ELG1 genotox: induces genotoxicity in HEK293T cells with luciferase-tagged ELG1; HEK293T ELG1-luciferase reporter, luminescence, 16 h; Potency, µM (doses to about 46 µM), usual class: activators; actives 1.3% (n = 330,000); further: nearly all actives have a fitted effect of over 60% in size
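After overnight (16 hr) compound treatment at 37 °C, ELG1-luciferase HEK293T cells were lysed with ONE-Glo; luminescence quantified 30 min later at room temperature.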
SMN2 splice enh: increases expression of the SMN2 splice variant; HEK293 SMN2-luciferase splicing reporter, luminescence, 30-36 h; Potency, µM (top dose mostly 46.1 µM), hits mostly activators; actives 2.8% (n = 210,000); further: nearly all actives have a fitted effect of over 55% in size
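HEK293 cells carry an SMN2 […]–luciferase reporter in which exon 7 inclusion puts luciferase in frame. Cells were plated 10-12 h before compound addition, then incubated 30-36 h at 37C. ONE-Glo luminescence was read; sodium butyrate at 4.5 mM final served as control.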
FLuc modulator: firefly luciferase modulation, counter-screen for miR-21 project; P08659; purified FLuc, Km substrates, luminescence inhibition; Potency, µM (top dose mostly 57.5 µM), usual class: inhibitors; actives 6.9% (n = 360,000); AID 588342; further: nearly all actives have a fitted effect of over 55% in size
Target sequence (P08659 whole entry, looked up): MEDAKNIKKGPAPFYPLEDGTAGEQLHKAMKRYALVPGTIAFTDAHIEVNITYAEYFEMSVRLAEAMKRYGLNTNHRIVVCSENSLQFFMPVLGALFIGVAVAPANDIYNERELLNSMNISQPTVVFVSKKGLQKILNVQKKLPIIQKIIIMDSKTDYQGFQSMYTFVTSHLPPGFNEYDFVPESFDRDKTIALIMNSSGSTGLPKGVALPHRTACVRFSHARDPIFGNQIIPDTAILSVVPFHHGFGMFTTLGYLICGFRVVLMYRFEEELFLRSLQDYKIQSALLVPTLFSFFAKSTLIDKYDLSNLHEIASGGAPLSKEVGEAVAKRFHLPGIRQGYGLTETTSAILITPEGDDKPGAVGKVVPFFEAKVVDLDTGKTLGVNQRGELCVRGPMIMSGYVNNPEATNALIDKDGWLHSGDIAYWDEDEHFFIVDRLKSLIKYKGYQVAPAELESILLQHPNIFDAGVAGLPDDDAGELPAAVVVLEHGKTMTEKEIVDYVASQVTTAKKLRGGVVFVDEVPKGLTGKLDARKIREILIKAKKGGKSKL
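Purified P. pyralis luciferase (10nM final) with 10uM D-luciferin and 10uM ATP (Km levels) in 50mM Tris acetate pH 7.5, 10mM Mg acetate, 0.01% Tween-20, 0.05% BSA; qHTS 6-point titration, ~60 µM downward; luminescence read.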
KinaseGlo FLuc: counter-screen: inhibitors of Kinase-Glo firefly luciferase. actives 0.28% (n = 200,000). Kinase-Glo luciferase, ATP luminescence, 8 min. Potency, µM (doses to about 38.3 µM), usual class: inhibitors. AID 1379; further: nearly all actives have a fitted effect of over 60% in size
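Compound is pinned into ATP-containing buffer (10 uM ATP, imidazole pH 7.2, 7 mM MgCl2). Kinase-Glo luciferase reagent is then added. Light output is recorded following an 8-min room-temperature incubation.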
Each line names hits and unclear results; the compound was inactive in the other large screens. The call rests on the fitted dose curve; in most records, active means well fitted curve in the direction sought with a large enough effect; inconclusive means small, poorly fitted or top-dose-only effect, or another doubt; inactive means no such curve, though single readings can be large; an effect the other way counts as inactive or inconclusive.

CCc1ccc(Nc2nnc(SCC(=O)c3c(N)n(C4CC4)c(=O)[nH]c3=O)s2)cc1	FLuc modulator 0.6µM (no result: SMN2 splice enh, KinaseGlo FLuc)
O=C(Nc1ccc2nc(SCC(=O)N3CCCC3)sc2c1)c1cccc(F)c1	none (no result: NPC1 prom act, Rab9 prom act, ELG1 genotox, SMN2 splice enh, KinaseGlo FLuc)
CCOc1ccc(C(=S)N2CCCC2)cc1OC	none
Cc1ccc(NC(=O)c2ccc3c(c2)OCCO3)cc1	NPC1 prom act 0.316µM, Rab9 prom act 0.1µM, ELG1 genotox inconclusive, SMN2 splice enh 0.708µM, FLuc modulator 0.536µM
Cc1ccc(N(CC(=O)NC(C)(C)C)C(=O)CNC(=O)c2cccs2)cc1C	none (no result: SMN2 splice enh)
O=C(Nc1ccc(OCC(=O)N2CCOCC2)cc1)Nc1cccc(Cl)c1	FLuc modulator 12µM (no result: SMN2 splice enh)
CC(=O)Nc1cnc(NC(=O)c2cccc(F)c2)cc1C	NPC1 prom act 1.6µM, Rab9 prom act 2.8µM, ELG1 genotox 15µM, SMN2 splice enh 11µM, FLuc modulator 30µM
COc1ccc(OCC(=O)Nc2ccc3c(c2)nc2n3CCSC2)cc1	FLuc modulator inconclusive
CCc1cc(-c2n[nH]c(C)c2-c2ccc3c(c2)OCCO3)c(O)cc1O	none (no result: NPC1 prom act, Rab9 prom act, ELG1 genotox, SMN2 splice enh, FLuc modulator)
N#Cc1ccccc1OCC(=O)Nc1ccc2c(c1)OCCO2	NPC1 prom act inconclusive, Rab9 prom act 1.41µM, ELG1 genotox inconclusive, FLuc modulator 9.53µM (no result: SMN2 splice enh, KinaseGlo FLuc)
COc1ccc(S(=O)(=O)Nc2ccccc2C(=O)N2CCOCC2)cc1F	none (no result: SMN2 splice enh, KinaseGlo FLuc)
Cc1ccc(S(=O)(=O)CC(=O)N2CCN(c3nc4c(F)cccc4s3)CC2)cc1	none (no result: NPC1 prom act, Rab9 prom act, ELG1 genotox, SMN2 splice enh, KinaseGlo FLuc)
CCOc1ccc2nc(NC(=O)c3ccco3)sc2c1	NPC1 prom act 0.32µM, Rab9 prom act 0.32µM, ELG1 genotox 1.3µM, FLuc modulator 0.67µM (no result: SMN2 splice enh, KinaseGlo FLuc)
c1cn2c(Nc3ccc4c(c3)OCCO4)c(-c3ccc(N4CCOCC4)cc3)nc2cn1	ELG1 genotox inconclusive, FLuc modulator 2.7µM (no result: SMN2 splice enh, KinaseGlo FLuc)
O=C(N/N=C/c1ccc[nH]1)c1cc2ccccc2cc1O	FLuc modulator 6.7µM (no result: SMN2 splice enh, KinaseGlo FLuc)
Cc1coc2cc3oc(=O)c(CCC(=O)NCc4ccccc4Cl)c(C)c3cc12	none (no result: NPC1 prom act, Rab9 prom act, ELG1 genotox, KinaseGlo FLuc)
O=C(c1cc(-c2ccc(Cl)c(Cl)c2)on1)N1CCCCCC1	NPC1 prom act 2µM, Rab9 prom act 2.82µM, ELG1 genotox inconclusive, FLuc modulator 4.78µM (no result: SMN2 splice enh, KinaseGlo FLuc)
CC(C)c1ccc(-c2csc(NC(=O)c3cccs3)c2C(=O)O)cc1	FLuc modulator 17µM (no result: SMN2 splice enh, KinaseGlo FLuc)
COc1cc2c(cc1OC)CN(c1ccc(F)cc1[N+](=O)[O-])CC2	Rab9 prom act inconclusive, FLuc modulator 12µM (no result: SMN2 splice enh, KinaseGlo FLuc)
Brc1ccc2nc(-c3c[nH]c4ccccc34)cn2c1	NPC1 prom act 2.2µM, Rab9 prom act 1µM, ELG1 genotox inconclusive, SMN2 splice enh 10µM, FLuc modulator 1.5µM
COc1ccc(C2=NN3C(=O)c4c(ccc(OC)c4OC)C3C2)cc1 (stereo not given)	FLuc modulator 16.9µM
CCN1CCN(Cc2ccc(NC(=O)Nc3ccc(SC)cc3)cc2)CC1	Rab9 prom act inconclusive, ELG1 genotox inconclusive, SMN2 splice enh inconclusive, FLuc modulator 16.9µM
CN1CCN(c2ncnc3c2cnn3-c2ccc(Cl)cc2)CC1	NPC1 prom act inconclusive, Rab9 prom act 0.4µM, ELG1 genotox inconclusive, FLuc modulator 0.95µM
COc1ccc2nc(C)cc(C(=O)O)c2c1	none
CC(NC(=O)CCc1nnc(-c2ccc(-c3ccccc3)cc2)o1)c1nc2ccccc2[nH]1 (stereo not given)	FLuc modulator 10.7µM (no result: SMN2 splice enh)
COc1ccc(-c2cc(-c3ccc(OC)cc3)[nH]n2)cc1	NPC1 prom act 2.82µM, Rab9 prom act inconclusive, ELG1 genotox inconclusive, FLuc modulator 8.49µM
O=C(OCc1cnc(Cl)s1)c1ccccc1Cl	FLuc modulator inconclusive
Cc1c(C(=O)N2c3ccccc3CC2C)oc2ccccc12 (stereo not given)	Rab9 prom act 2.8µM, ELG1 genotox inconclusive, FLuc modulator 4.8µM (no result: SMN2 splice enh, KinaseGlo FLuc)
O=C(N/N=C/c1ccc(O)cc1)c1csc2c1CCCC2	FLuc modulator 13.5µM
O=C(N/N=C/c1cccs1)c1cnccn1	FLuc modulator inconclusive
O=S(=O)(Nc1ccc(Cl)cc1)c1ccc2c(c1)CCO2	none (no result: SMN2 splice enh, KinaseGlo FLuc)
